Each structure is given as a SMILES string. Hit rate of the full screen: of about 370,000 compounds, about 400 (0.11%) were called active. The entries come from a sample that favours actives as a whole. A number with no mark means an inactive call.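 The calls were made as follows: active = activation at 10 µM reaching about 35% in either raw or pattern-adjusted values (limit read from the data); inactive = the rest.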

Chain of Atrial natriuretic peptide receptor 2 (Homo sapiens) (P20594 whole entry, looked up): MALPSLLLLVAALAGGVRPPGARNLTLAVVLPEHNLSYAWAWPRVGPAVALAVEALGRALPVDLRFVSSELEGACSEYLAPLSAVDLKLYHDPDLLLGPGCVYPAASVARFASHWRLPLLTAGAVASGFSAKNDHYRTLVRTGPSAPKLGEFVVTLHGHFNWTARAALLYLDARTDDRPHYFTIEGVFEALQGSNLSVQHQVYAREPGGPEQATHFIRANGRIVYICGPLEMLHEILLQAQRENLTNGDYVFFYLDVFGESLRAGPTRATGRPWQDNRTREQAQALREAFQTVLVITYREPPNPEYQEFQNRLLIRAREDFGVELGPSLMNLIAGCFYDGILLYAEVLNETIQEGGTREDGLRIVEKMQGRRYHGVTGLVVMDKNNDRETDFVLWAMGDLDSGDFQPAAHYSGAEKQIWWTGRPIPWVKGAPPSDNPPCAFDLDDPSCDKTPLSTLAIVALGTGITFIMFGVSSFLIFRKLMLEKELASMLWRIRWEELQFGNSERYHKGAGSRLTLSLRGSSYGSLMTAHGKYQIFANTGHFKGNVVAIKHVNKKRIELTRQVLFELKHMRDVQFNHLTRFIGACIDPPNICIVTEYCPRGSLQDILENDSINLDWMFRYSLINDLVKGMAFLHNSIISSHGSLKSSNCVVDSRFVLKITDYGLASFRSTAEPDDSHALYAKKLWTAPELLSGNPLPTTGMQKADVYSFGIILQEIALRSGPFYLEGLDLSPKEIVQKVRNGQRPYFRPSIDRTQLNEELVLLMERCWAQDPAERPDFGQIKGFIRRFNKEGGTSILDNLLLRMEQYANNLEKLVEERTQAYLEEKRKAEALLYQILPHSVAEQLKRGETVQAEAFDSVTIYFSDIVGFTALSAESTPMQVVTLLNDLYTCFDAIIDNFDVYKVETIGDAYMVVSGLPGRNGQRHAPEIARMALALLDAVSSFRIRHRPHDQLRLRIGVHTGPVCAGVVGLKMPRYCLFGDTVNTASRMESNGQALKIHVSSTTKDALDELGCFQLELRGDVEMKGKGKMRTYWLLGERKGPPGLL

The test concerns the target Atrial natriuretic peptide receptor 2 (Homo sapiens) (UniProt P20594). The experiment in a line: human GC-B receptor activators, primary screen, HEK293 GC-B cells, cGMP TR-FRET, EC30 CNP (AID 1920062). The note with it: at 10 µM, active compounds read high, 0% at EC30 CNP, 100% saturating CNP. (In general: TR-FRET usually uses a lanthanide donor and a delayed reading to cut background.)
On to `N#CC1(NC(=O)COc2ccc3oc4ccccc4c3c2)CCCCC1`, for which the activation is -3.84%.

Take `CCNC(=O)C1(C)CCN(C(=O)c2ccccc2)C1` (configuration not stated): the activation is 1.62%.

Consider `CCOc1ccccc1N1CCN(C(=S)Nc2ccc(S(N)(=O)=O)cc2)CC1`, for which the activation is 0.9%.

`COC(=O)c1ccc2nc(C3CCCCC3)c(Cc3cccc(F)c3)n2c1`: the activation is 3.29%.

Regarding `CC(=O)Nc1cc(-c2ccccc2F)cn2c(-c3cccc(C(F)(F)F)c3)cnc12`, the activation is 3.33%.

Consider `Cc1nc(CNc2ncnc3ccc(-c4ccc5c(c4)OCO5)cc23)cs1`, for which the activation was 3.38%.

Regarding `O=Cc1c(Cl)cccc1Cl`, the activation is -13.9%.

In the case of `CC1CCCCN1S(=O)(=O)CCNC(=O)c1ccccc1` (configuration not stated), the activation was -2.73%.

On to `Cc1cccc(NC(=S)N2CCCC(c3nc4ccccc4[nH]3)C2)c1` (configuration not stated), for which the activation was 0.09%.

On to `Cc1ccc(NC(=S)N2CCCC(c3ccccc3)=N2)cc1`, for which the activation was -5.08%.

For `CC(=O)C1(C(=O)Nc2nccs2)CC(c2ccccc2C(F)(F)F)=NO1` (configuration not stated), the activation is 1.69%.

Turning to `O=C(NCc1ccc2c(c1)OCO2)c1sccc1Br`, the activation is 8.92%.

Consider `CCOCCCNC(=O)C(NC(=O)c1ccc(=O)[nH]c1)c1ccc(Cl)cc1` (configuration not stated), for which the activation was -0.69%.

Take `CC(=O)Nc1ccc(/C(C)=N/NC(=O)CN(c2ccccc2Br)S(C)(=O)=O)cc1`: the activation is 1.02%.

Consider `CCCCNC(=O)c1nc(C2CCN(S(=O)(=O)c3ccc(F)c(F)c3)CC2)oc1-c1cccc(C(F)(F)F)c1`, for which the activation was 1.59%.

In the case of `COc1ccccc1C(=O)C(O)c1ccccc1OC` (configuration not stated), the activation is 4.06%.

On to `O=C(Cc1ccc(-n2c(=O)c3sccc3n(Cc3ccc(F)cc3)c2=O)cc1)NCc1ccco1`, for which the activation is 6.68%.

For `CCOC(=O)C1CCN(C(=O)Cc2c(C(=O)O)[nH]c3ccccc23)CC1`, the activation was -0.71%.

For the compound `O=C(OCCN1C(=O)c2ccccc2C1=O)[C@@H]1CC(O)CN1S(=O)(=O)c1ccccc1[N+](=O)[O-]` (some centres not stated), the activation was -3.1%.

Turning to `CN(C)C(=O)c1cccc(-c2cnc3sc(NCc4ccc5c(c4)OCO5)nn23)c1`, the activation was 43% (active).

`CCCCn1c(N)c(N2CCOCC2)c(=O)n(CC(=O)NCCc2ccccc2)c1=O`: the activation was 0.41%.

Consider `COC(=O)c1ccc2nc(-c3ccc(C)cc3)c(Cc3ccc(OC)cc3C)n2c1`, for which the activation was 17.2%.

On to `Cc1ccc(S(=O)(=O)N2CCOCC2)cc1NC(=O)CSc1nnc(N)s1`, for which the activation is -3.12%.

As for `CC1=NN(C(=O)Cc2ccc(C)cc2)C(O)(c2cccnc2)C1` (configuration not stated), the activation is -0.71%.

For `C=CCN(CC=C)C(=O)COC(=O)c1n[nH]c2ccccc12`, the activation is -3.45%.

Take `CCCN=C1NC(=O)C(CC(=O)NCCc2ccc(OC)c(OC)c2)S1` (configuration not stated): the activation is -2.43%.

Regarding `COc1ccccc1NC(=O)CSc1nnc(Cn2nnc(-c3ccccc3)n2)n1-c1ccccc1`, the activation was -7.79%.

As for `COC(=O)c1ccc2nc(-c3ccc(Cl)cc3)c(Cc3cccc(F)c3)n2c1`, the activation is 41.9% (active).

As for `Cc1ccc(SCC(=O)NNC(=O)c2ccc(S(C)(=O)=O)cc2)cc1`, the activation was 4.75%.

Take `O=C(/C=C/[C@H]1O[C@@H](n2cnc3c(NC(=O)c4ccccc4)ncnc32)[C@H](O)[C@@H]1O)NCc1ccccc1`: the activation was -3.16%.

Consider `CCOC(=O)C1(Cc2ccccc2C)CCCN(C(=O)CN2C(=O)CSC2=O)C1` (configuration not stated), for which the activation was 1.31%.

`CN(Cc1cccnc1)C(=O)c1cc(COc2ccc3ncccc3c2)on1`: the activation was 0.47%.

Turning to `Cc1nnc(NC(=O)CSc2nc(C3CCCCC3)nc3ccccc23)s1`, the activation is 3.79%.

Regarding `O=C(COc1cccnc1[N+](=O)[O-])Nc1ccc(Cl)cc1F`, the activation was -6.77%.

For the compound `Cc1ccc(CNC(=O)C(=O)c2cn(CC(=O)N3CCOCC3)c3ccccc23)cc1`, the activation was -3.39%.

Regarding `CCCc1c(C)nc2scc(-c3ccc(Cl)cc3)n2c1=O`, the activation is 3.02%.

Consider `Cc1ccccc1C1=NC(C(F)(F)F)(C(F)(F)F)c2c(n(-c3ccc(F)cc3)c(=O)[nH]c2=O)N1`, for which the activation was -3.86%.

On to `CC1(C)OC(=O)C2=C(C[C@@H](C3CC3)O[C@H]2CCc2cccc(Cl)c2)O1`, for which the activation was 3.35%.

For the compound `C/C(Cl)=C\Cn1c(Nc2cccc(C)c2)nc2c1c(=O)n(C)c(=O)n2C`, the activation is 45.4% (active).

In the case of `COc1ccc(S(=O)(=O)N2CCN(C)CC2)c(C)c1`, the activation was -1.64%.

With `CCCc1nc2ccccc2c(C(=O)OCc2nnc(-c3cc(OC)c(OC)c(OC)c3)o2)c1CC`, the activation is 27.3%.

For `C=CCN(Cc1ccc2c(c1)OCO2)C(C#CC1CC1)C(C)(C)C` (configuration not stated), the activation was -14.9%.

As for `O=C(CCCCCN1C(=O)C2C3C=CC(C3)C2C1=O)Nc1ccccn1` (configuration not stated), the activation is 9.16%.

Consider `COc1cc(C2C(N3C(=O)c4ccccc4C3=O)C(=O)N2c2ccc(C)c(C)c2)cc(OC)c1OC` (configuration not stated), for which the activation is 3.45%.

On to `CCN(C(=O)COC(=O)c1ccc(COc2ccc3c(C)cc(=O)oc3c2)cc1)C1CCS(=O)(=O)C1` (configuration not stated), for which the activation was -1.49%.

Consider `CC(CCc1ccc(O)cc1)NCc1ccc(Cl)cc1Cl` (configuration not stated), for which the activation is -2.85%.

Take `Cc1ccsc1C(=O)NCCc1ccco1`: the activation was 1.1%.

In the case of `CC1CN/C(=C\C(=O)c2ccc(Br)cc2)C(=O)N1` (configuration not stated), the activation is -4.27%.

Take `CC(C)(C)c1ccc(CSc2nnc(-c3cccs3)o2)cc1`: the activation is 3.23%.

As to `Cc1oc2nc(SCC(=O)Nc3ccc(S(N)(=O)=O)cc3)nc(NC(=O)c3ccccc3)c2c1C`, the activation is -7.74%.

For `CC(=O)Nc1cc(-c2cccc(CO)c2)cn2c(-c3cccc(C(F)(F)F)c3)cnc12`, the activation is 36.8% (active).

Regarding `COC(=O)c1ccc([C@@H](O)[C@H](C)C(=O)CC(=O)OC(C)(C)C)cc1`, the activation is 5.42%.

Consider `COc1ccc(C(CNC(=O)c2ccc(S(=O)(=O)Nc3ccccc3F)cc2)N(C)C)cc1` (configuration not stated), for which the activation was -0.81%.

With `CC(=O)c1cccc(NC(=O)CN2C(=O)c3cccnc3Oc3ccc(Cl)cc32)c1`, the activation was -2.67%.

Turning to `Cc1cccc(N(C(=O)Cc2cccs2)C(C(=O)NCc2ccco2)c2ccncc2)c1` (configuration not stated), the activation is -16%.

As for `CC1(C)O[C@@H]2[C@H](O1)[C@@H](COS(=O)(=O)O)O[C@H]2n1ccc(=O)[nH]c1=O`, the activation was 1.28%.

As to `Cc1cc(C)c(C#N)c(SCc2ccc3c(c2)OCO3)n1`, the activation was 6.77%.

For `O=C(Nc1ccc(Br)cc1)c1cccc(NC(=O)C2C3CC4OC(=O)C2C4C3)c1` (configuration not stated), the activation was -4.37%.

`COC(=O)[C@@]12CCCCC3=C1N(CCC3)C(=O)[C@H]2CC(=O)NCc1cccc2ccccc12`: the activation is -3.99%.

On to `C=CCC1(CC=C)CCCN1C(=O)c1cc(COc2ccc(-n3cncn3)cc2)on1`, for which the activation was -1.1%.

Turning to `O=C(Nc1ccccc1Cl)NC1(C(=O)N2CCOCC2)CCCCC1`, the activation was 0.64%.

In the case of `CC(=O)Nc1ccc(Nc2ncnc3c2nnn3Cc2ccccc2Cl)cc1`, the activation is -5.33%.

Consider `COC(=O)[C@@H]1C[C@@]2(O)[C@@H](O)[C@@H](O)[C@@H](O)C[C@H]2N1Cc1ccc(C)s1`, for which the activation is -2.84%.

For the compound `O=C(NNC(=S)Nc1ccc(F)cc1)[C@H]1C[C@@H]1c1ccccc1`, the activation is 2.74%.

As for `CCCCN(C)CCNC(=O)C1CCCN(S(=O)(=O)c2cccc3nsnc23)C1` (configuration not stated), the activation is 4.51%.

As for `CCn1c(SCC(=O)NNC(=O)c2ccc(OC)cc2)nnc1C(C)C`, the activation was 1.41%.

Turning to `COc1ccc(CSc2nc(N3CCOCC3)c3c(c2C#N)CC(C)(C)OC3)cc1`, the activation is 48.4% (active).

Take `COc1cc(/C=C2/C(=O)ON=C2C)ccc1OCc1cccc(F)c1`: the activation was 38.1% (active).

Take `CCc1nc2c(OCc3ccccc3)cccn2c1N(C)C(=O)c1ccco1`: the activation is 3.48%.

For `COc1cccc(CNCCc2c[nH]c3ccccc23)c1OCc1ccccc1F`, the activation is -11.1%.

Consider `CCN(Cc1ccccc1)C(=O)CCS(=O)(=O)c1ccc2c(c1)oc(=O)n2C`, for which the activation was 4.57%.

In the case of `O=C(CCCCCCCC(=O)N1CCCCC1)N1CCCCC1`, the activation was 2.66%.

Consider `O=S(=O)(Cc1nnnn1-c1ccccc1)c1ccccc1`, for which the activation was 3.43%.

On to `CC[C@]1(C(=O)OC)[C@H]2C(=O)N(C)C(=O)[C@H]2[C@H]2CN(C)C(=NCc3ccccc3)N21`, for which the activation is -1.82%.

On to `CCCCc1ccc(S(N)(=O)=O)cc1`, for which the activation was 1.33%.

Consider `CCC(C)(C)NC(=O)C(c1cccc(OC)c1OC)N(CC(C)C)C(=O)CCC(=O)Nc1cc(C)on1` (configuration not stated), for which the activation is -7.74%.

Turning to `CCn1c(=O)c([N+](=O)[O-])c(NCc2ccc3c(c2)OCO3)c2ccccc21`, the activation is 38.9% (active).

For the compound `N#Cc1ccccc1S(=O)(=O)N1CCN(Cc2c(O)ccc3ccccc23)CC1`, the activation is 2.67%.

For the compound `Cn1c(CC2Sc3ccccc3NC2=O)nnc1SCC(=O)c1ccc(Cl)cc1` (configuration not stated), the activation was -0.22%.

On to `C/C(=N\N(C)C)c1ccc(OCCOc2ccc([N+](=O)[O-])cc2)cc1`, for which the activation is 4.4%.

As to `CCOC(=O)c1ccccc1NC(=O)COC(=O)C(Cc1c[nH]c2ccccc12)NC(C)=O` (configuration not stated), the activation was -17.1%.

As for `CS(=O)(=O)N(CC(=O)Nc1ccc(F)cc1)C1CCCCC1`, the activation was 0.74%.

Regarding `CC1=NN(/C(=N\c2nnc(C)s2)Nc2ccccc2)[C@H](c2ccc(C)cc2)S1`, the activation is -13.9%.

Regarding `CC1CCCCC12NC(=O)N(CC(=O)Nc1ccc(S(=O)(=O)Nc3ncccn3)cc1)C2=O` (configuration not stated), the activation was 1.08%.

Consider `CN1CCN(S(=O)(=O)c2ccc(NC(=O)C3CCCO3)cc2)CC1` (configuration not stated), for which the activation is 1.58%.

As for `CN(C)c1nc2n(c(=O)n1)CCO2`, the activation was 4.05%.

As for `CCCOc1ccc(CN(CCO)CCO)cc1C(=O)OC`, the activation was 3.92%.

The record behind these values is PubChem BioAssay AID1920062 (Sanford-Burnham Center for Chemical Genomics, 2024).
